According to PubChem BioAssay AID590 (National Center for Advancing Translational Sciences (NCATS), 2007):
About 6,500 (11%) of roughly 59,000 compounds were called active. Not shown: some 15% with an inconclusive outcome. No stated cut-off is given here; in the data, active means max dye-equivalent concentration above about 10 nM; inconclusive means mostly about 1.1 nM to 9.6 nM; inactive means weaker than that. What follows is part of a selection rich in actives, with near analogues and random picks from the rest. Where a structure was tested more than once in an assay, its records may differ in their call.

Experiment: qHTS Assay for Spectroscopic Profiling in A350 Spectral Region
Settings: Compound autofluorescence, 340/450 nm, Alexa 350 dye-equivalents; active compounds read high
From the text: NIH Molecular Libraries Screening Centers Network [MLSCN]
NIH Chemical Genomics Center [NCGC]
Occasionally, the artifactual effect may originate from the compounds own spectral or other biophysical properties which generally tend to track its assay concentration. Pre-screening/profiling the library with respect to the compounds spectral properties should help one exclude false positives early on. While the most informative fluorescent profiling data set is obtained by performing a full excitation and emission scan of each well by using a monochromator-based plate reader, such an approach is practical only on a very limited scale as scanning each well requires long time. An alternative approach, applied here, is to perform plate reader scans using selected excitation and emission wavelength pairs to generate a multidimensional relational database that correlates compound concentration and the respective relative fluorescence intensity at a given wavelength set. A standard curve of Alexa 350 (A 350) present on each plate as six-point concentration series, was used to compute a normalized fluorescence response, termed dye-equivalent concentration, for each compound at each concentration.
NCGC Assay Protocol Summary:
100 mM Tris buffer, pH 8.0
The wells in columns 1 through 4 of a Kalypsys polypropylene 1536-well compound plate were filled with standard solutions of fluorophore corresponding to the spectral region of interest. Solutions of A 350 were placed in the following wells: I1, J1: 3 mM, I2, J2: 300 uM, I3, J3: 30 uM, I4, J4: zero (DMSO), K1, L1: 3 uM, K2, L2: […], K3, L3: 300 nM, K4, L4: zero (DMSO).
Six uL of buffer were dispensed to 1536-well Greiner black plates. Compounds and dye standards (23 nL) were transferred via Kalypsys PinTool. The plates were incubated for 15 min at room temperature, and then read on ViewLux (Perkin-Elmer) High-throughput CCD imager using 340 nm and 450 nm excitation and emission filter set.
Keywords: NIH Roadmap, MLSCN, MLI, MLSMR, qHTS, NCGC, A350, A-350, Fluorescent Profiling.

SMILES | max dye-equivalent concentration | outcome
NCCc1ccc(S(=O)(=O)F)cc1 | inactive | 
CC[C@]1(O)C(=O)OCc2c1cc1n(c2=O)Cc2cc3ccccc3nc2-1 | 2600 nM (active) | 
O=C(c1cc(-c2ccncc2)nc2ccccc12)N1CCC2(CC1)OCCO2 | inactive | 
C[C@@]12CC[C@H]3[C@@H](CC[C@]4(O)C[C@H](O)CC[C@@]34C=O)[C@]1(O)CC[C@@H]2C1=CC(=O)OC1 | inactive | 
CN1CCN(C(=O)O[C@@H]2c3nccnc3C(=O)N2c2ccc(Cl)cn2)CC1 | inactive | 
CC(=O)O[C@H]1CC[C@@]2(C)[C@@H](CC[C@H]3[C@H]2CC(=O)[C@]2(C)[C@@H]3C[C@@H](N3CC3)[C@H]2C(C)=O)C1 | inactive | 
CCOC(=O)c1c(N)n(Cc2ccccc2)c2nc3ccccc3nc12 | 1500 nM (active) | 
CCN1C[C@]2(C)CC[C@H](O)[C@@]34[C@@H]5CC6[C@@H](OC)C[C@@](O)([C@@H]5[C@@H]6O)[C@H](C[C@@H]23)[C@H]14 | inactive | 
c1ccc(CN2CC[C@@]3(CCCNC3)C2)cc1 | 13 nM (active) | 
O=C1C2CCN(CC2)C1(CO)CO | inactive | 
COC(=O)COc1cc(C)cc2oc(=O)c3c(c12)CCCC3 | inactive | 
Cc1cccc(-n2c(C)nc3cc(C(=O)N4CCC5(CC4)OCCO5)ccc32)c1 | inactive | 
CCN1c2nc3c(C)cccn3c(=O)c2CC2(C(=O)N(C)C(=O)N(C)C2=O)C1C (stereo unspecified) | 38 nM (active) | 
O=C(Nc1cccc(F)c1)N1CC[C@@]2(CCCN(C(=O)Oc3ccccc3)C2)C1 | inactive | 
CC[N+]1(C)CCCC(OC(=O)C(O)(c2ccccc2)c2ccccc2)C1 (stereo unspecified) | inactive | 
NCC[Se][Se]CCN | inactive | 
CC[C@@](O)(C(=O)O)c1cc2n(c(=O)c1CO)Cc1cc3ccccc3nc1-2 | 920 nM (active) | 
CC(=O)c1c(O)c(C)c(O)c(Cc2c(O)c3c(c(C(=O)/C=C\c4ccccc4)c2O)OC(C)(C)C=C3)c1O | inactive | 
C=CCN1C(=O)C2(C(C(=O)OCC)=C(N)Oc3c2c(=O)oc2ccccc32)c2ccccc21 (stereo unspecified) | inactive | 
CS(=N)(=O)CC[C@H](N)P(=O)(O)O (stereo partly specified) | inactive | 
C[N+]1(C)C2CC(OC(=O)C(CO)c3ccccc3)CC1[C@@H]1O[C@H]21 (stereo partly specified) | inactive | 
O=C(O)C(=O)Cc1ccc2c(c1)OCO2 | inactive | 
C[C@@]12CC[C@H](O)C[C@@H]1CC[C@@H]1[C@@H]2CC[C@@]2(C)[C@@H](C3=CC(=O)OC3)[C@H](O)C[C@]12O | inactive | 
c1ccc2c(c1)[I+]c1ccccc1-2 | inactive | 
COc1cc(C[C@H](C)N)c(OC)cc1I | inactive | 

SMILES | max dye-equivalent concentration | outcome
CSC1=NP(=S)(SC)N(C)c2nc3n(c21)CCC3 (stereo unspecified) | 26 nM (active) | 
CCOC(=O)c1c(-c2ccccc2)oc2ccc(OC(=O)N(C)C)cc12 | 53 nM (active) | 
c1csc(CN2CC3(CCNCC3)C2)n1 | inactive | 
CC(C)CCC1(CCN)C(=O)NC(=O)NC1=O | inactive | 
CN1[C@@H]2CC[C@H]1CC(OC(=O)c1cc(Cl)cc(Cl)c1)C2 (stereo partly specified) | inactive | 
C[C@]12CC[C@H](O)C[C@@H]1CC[C@H]1[C@H]2CC[C@]2(C)C(=O)CC[C@@H]12 | 64 nM (active) | inactive
CC1=CC(=O)C2=C(C)C[C@H](O)[C@@H]3[C@@H](OC(=O)[C@H]3C)[C@H]12 | inactive | 
C[C@]12CC[C@H](O)CC1=CC[C@@H]1[C@H]2CC[C@]2(C)C(=O)CC[C@H]12 | inactive | 
C/C(CCc1c[nH]c2ccccc12)=N\O | 16 nM (active) | 
CC(C)(O)/C=C\C(=O)[C@](C)(O)[C@H]1[C@H](O)C[C@]2(C)[C@@H]3CC=C4[C@@H](C=C(O)C(=O)C4(C)C)[C@]3(C)C(=O)C[C@@]12C | inactive | 
C[C@H]1CC[C@@]2(NC1)O[C@@H]1C[C@H]3[C@@H]4CC=C5C[C@@H](O)CC[C@]5(C)[C@@H]4CC[C@]3(C)[C@@H]1[C@@H]2C | inactive | 
O=C(c1cc2nc(-c3ccccc3)cc(-c3ccccc3)n2n1)N1CCC2(CC1)OCCO2 | 48 nM (active) | 
N[C@@H](Cc1c[nH]c2ccccc12)c1nnc(SCc2c(F)cccc2Cl)o1 | inactive | 
Cc1ccc(Cn2nnnc2CN2CCC(n3nnc4ccccc43)CC2)cc1 | inactive | 
NCCc1c[nH]c2ccc(O)cc12 | inactive | 
CC(C)(O)[C@H]1[C@H]2OC(=O)[C@@H]1[C@]1(O)C[C@H]3O[C@]34C(=O)O[C@H]2[C@]14C | inactive | 
Cc1ccc(S(=O)(=O)O[C@H]2CN3CCC2CC3)cc1 | inactive | 
c1ccc(N2CC[C@@]3(CCCNC3)C2)nc1 | inactive | 
CCCCCCN=C(CC)c1c(O)n(CCCC)c(=O)[nH]c1=O | inactive | 
NC[C@H](O)c1ccc(O)cc1 | inactive | 
CCN(CC)CCn1ncc2c(N)ncnc21 | inactive | 
N[C@H](C(=O)O)c1cc(=O)[nH]o1 | inactive | 
C[C@H](Br)C(=O)N[C@H](CO)C(=O)O | inactive | 
c1csc(CN2CCCC3(CCNCC3)C2)n1 | inactive | 
NC(=O)c1ccc(OC[C@H](O)CN2CC=C(c3ccc(F)cc3)CC2)cc1 | inactive | 
